PubChem BioAssay (NCATS)
Results filed as inconclusive are left out. A number with no mark means an inactive call. Calls come from the whole dose curve; as a rule, active = well fitted curve in either direction with a large enough effect (not every such curve was filed as active); inconclusive = small, poorly fitted or top-dose-only effect, or another doubt; inactive = flat fitted curve, though single readings scatter.

Assay: NFAT Signaling Pathway (AID 444);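 note: carbachol stimulus at about its EC50 of 1 µM final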
Settings: Jurkat NFAT-bla M1, carbachol, beta-lactamase ratio, 5 h; at 7.69 µM (top of the series) unless noted
Outline: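 Jurkat cells with NFAT-driven β-lactamase reporter and co-expressed M1 receptor, stimulated with carbachol (final 1 uM, ~EC50), compound titration, 5 h at 37 °C. CCF4 loaded 1 h at RT; 460/530 nm ratio gave %activity and AC50.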
% is set by controls: 0 for no effect and ±100 for the full control effect.

Question: Which activity change, negative = inhibition does the source give for `CC(=O)N1CCC2(CC1)CN(Cc1ccccc1)C2` here?
Answer: The activity change, negative = inhibition was 0.306%.

Question: Which activity change, negative = inhibition does the source give for `Cn1cccc1C(=O)N1CCC2(CCN(C(=O)Nc3cccc(F)c3)CC2)CC1` here?
Answer: Its activity change, negative = inhibition is 15.8%.

Question: Which activity change, negative = inhibition does the source give for `COCC(=O)N1CCC2(CC1)CCN(C(=O)Nc1ccc(OC)cc1)CC2` here?
Answer: The activity change, negative = inhibition was 6.08%.

Question: For `COC(=O)N1CCC[C@@]2(CCN(c3ccncc3)C2)C1`, which activity change, negative = inhibition is on record?
Answer: The activity change, negative = inhibition was -14.4%.

Question: Which activity change, negative = inhibition does the source give for `COC(=O)N1CCC2(CCN(C(=O)NC(C)C)CC2)CC1` here?
Answer: The activity change, negative = inhibition was -29.8%.

Question: Which activity change, negative = inhibition does the source give for `O=C(Nc1cccc(F)c1)N1CCC2(CCNCC2)CC1` here?
Answer: Its activity change, negative = inhibition is -3.25%.

Question: Which activity change, negative = inhibition does the source give for `O=S(=O)(c1ccccc1)N1CCC2(CCN(C(c3ccccc3)c3ccccc3)CC2)CC1` here?
Answer: Its activity change, negative = inhibition is -19.9%.

Question: For `CC(C)NC(=O)N1CC[C@@]2(CCCN(C(=O)c3cccn3C)C2)C1`, which activity change, negative = inhibition is on record?
Answer: The activity change, negative = inhibition was -8.88%.

Question: For `CS(=O)(=O)N1CCC2(CCN(c3ccccc3)CC2)CC1`, which activity change, negative = inhibition is on record?
Answer: Its activity change, negative = inhibition is -7.56%.

Question: Which activity change, negative = inhibition does the source give for `CC(C)NC(=O)N1CC[C@@]2(CCCN(C(=O)Oc3ccccc3)C2)C1` here?
Answer: The activity change, negative = inhibition was -15.6%.

Question: Which activity change, negative = inhibition does the source give for `COc1ccc(NC(=O)N2CC[C@@]3(CCCNC3)C2)cc1` here?
Answer: Its activity change, negative = inhibition is -5.59%.

Question: For `O=C(c1ccncc1)N1CCC2(CC1)CN(c1ncccn1)C2`, which activity change, negative = inhibition is on record?
Answer: Its activity change, negative = inhibition is 6.22%.

Question: Which activity change, negative = inhibition does the source give for `COc1ccc(NC(=O)N2CC3(CCN(C(=O)c4cccn4C)CC3)C2)cc1` here?
Answer: Its activity change, negative = inhibition is 14.9%.

Question: With `COC(=O)N1CCC2(CC1)CN(C(=O)Nc1ccccc1)C2` as the molecule, how does the activity change, negative = inhibition read?
Answer: The activity change, negative = inhibition was 8.68%.

Question: Which activity change, negative = inhibition does the source give for `COc1ccccc1CN1CC[C@@]2(CCCN(C(=O)c3c(C)noc3C)C2)C1` here?
Answer: The activity change, negative = inhibition was -13.2%.

Question: For `CC(=O)N1CCC[C@@]2(CCN(Cc3ccccc3)C2)C1`, which activity change, negative = inhibition is on record?
Answer: The activity change, negative = inhibition was 17.1%.

Question: With `O=C(c1csnn1)N1CCC2(CCCN(Cc3cc(C(F)(F)F)cc(C(F)(F)F)c3)C2)CC1` as the molecule, how does the activity change, negative = inhibition read?
Answer: The activity change, negative = inhibition was 10.5%.

Question: Which activity change, negative = inhibition does the source give for `CS(=O)(=O)N1CCC2(CC1)CN(C(=O)Nc1ccccc1)C2` here?
Answer: Its activity change, negative = inhibition is 11.2%.

Question: Which activity change, negative = inhibition does the source give for `O=C(Nc1cccc(F)c1)N1CCC2(CC1)CCN(C(=O)c1csnn1)CC2` here?
Answer: Its activity change, negative = inhibition is 26.3%.

Question: For `COCC(=O)N1CCC2(CCCN(C(=O)Nc3cccc(F)c3)C2)CC1`, which activity change, negative = inhibition is on record?
Answer: The activity change, negative = inhibition was 3.84%.

Question: For `COc1ccc(NC(=O)N2CCC3(CC2)CCN(C(=O)c2cnccn2)CC3)cc1`, which activity change, negative = inhibition is on record?
Answer: The activity change, negative = inhibition was 9.86%.

Question: Which activity change, negative = inhibition does the source give for `O=C(Nc1ccccc1)N1CCC2(CC1)CCN(C(=O)c1csnn1)CC2` here?
Answer: The activity change, negative = inhibition was 11.2%.

Question: With `COC(=O)N1CCC[C@@]2(CCN(C(=O)Nc3ccccc3)C2)C1` as the molecule, how does the activity change, negative = inhibition read?
Answer: Its activity change, negative = inhibition is 8.29%.

Question: Which activity change, negative = inhibition does the source give for `COc1ccc(C(=O)N2CCC3(CCCN(Cc4ccncc4)C3)CC2)cc1` here?
Answer: Its activity change, negative = inhibition is -17.9%.

Question: Which activity change, negative = inhibition does the source give for `O=C(c1cc(C(F)(F)F)cc(C(F)(F)F)c1)N1CCC[C@@]2(CCN(Cc3ccncc3)C2)C1` here?
Answer: The activity change, negative = inhibition was -25.1%.

Question: For `COc1ccc(NC(=O)N2CC3(CCN(C(=O)c4c(C)noc4C)CC3)C2)cc1`, which activity change, negative = inhibition is on record?
Answer: The activity change, negative = inhibition was 15.1%.

Question: With `O=C(Nc1ccccc1)N1CCC2(CC1)CCN(C(=O)c1cnccn1)CC2` as the molecule, how does the activity change, negative = inhibition read?
Answer: The activity change, negative = inhibition was 11.9%.

Question: Which activity change, negative = inhibition does the source give for `COC(=O)N1CCC2(CC1)CN(c1cccc(-c3ccccc3)c1)C2` here?
Answer: Its activity change, negative = inhibition is -3.27%.

Question: Which activity change, negative = inhibition does the source give for `COCC(=O)N1CCC[C@@]2(CCN(c3ncccn3)C2)C1` here?
Answer: The activity change, negative = inhibition was -4.08%.

Question: For `O=C(Nc1cccc(F)c1)N1CC2(CCN(C(=O)c3csnn3)CC2)C1`, which activity change, negative = inhibition is on record?
Answer: The activity change, negative = inhibition was 16.8%.

Question: Which activity change, negative = inhibition does the source give for `COCC(=O)N1CCC2(CC1)CN(C(=O)Nc1cccc(C#N)c1)C2` here?
Answer: The activity change, negative = inhibition was 9.29%.

Question: For `CC(C)NC(=O)N1CCC2(CC1)CCN(S(C)(=O)=O)CC2`, which activity change, negative = inhibition is on record?
Answer: Its activity change, negative = inhibition is 6.9%.

Question: Which activity change, negative = inhibition does the source give for `O=C(c1csnn1)N1CCC2(CC1)CN(c1ccncc1)C2` here?
Answer: The activity change, negative = inhibition was -12.8%.

Question: For `COCC(=O)N1CCC2(CC1)CCN(C(=O)Nc1cccc(F)c1)CC2`, which activity change, negative = inhibition is on record?
Answer: Its activity change, negative = inhibition is 3.94%.

Question: Which activity change, negative = inhibition does the source give for `O=C(c1cnccn1)N1CCC2(CCN(Cc3nccs3)CC2)CC1` here?
Answer: Its activity change, negative = inhibition is 9.93%.

Question: Which activity change, negative = inhibition does the source give for `CC(=O)N1CCC2(CC1)CN(c1ccncc1)C2` here?
Answer: Its activity change, negative = inhibition is 0.609%.

Question: Which activity change, negative = inhibition does the source give for `CS(=O)(=O)N1CCC2(CCN(C(=O)Nc3cccc(F)c3)CC2)CC1` here?
Answer: The activity change, negative = inhibition was 8.92%.

Question: Which activity change, negative = inhibition does the source give for `O=C(Nc1ccccc1)N1CC[C@@]2(CCCN(C(=O)c3ccco3)C2)C1` here?
Answer: Its activity change, negative = inhibition is 4.43%.

Question: With `CS(=O)(=O)N1CCC[C@@]2(CCN(C(=O)Nc3ccccc3)C2)C1` as the molecule, how does the activity change, negative = inhibition read?
Answer: The activity change, negative = inhibition was 17.3%.

Question: With `Cc1noc(C)c1C(=O)N1CCC[C@@]2(CCN(C(=O)NC(C)C)C2)C1` as the molecule, how does the activity change, negative = inhibition read?
Answer: Its activity change, negative = inhibition is 7.59%.
